Source: PubChem BioAssay AID1851 (National Center for Advancing Translational Sciences (NCATS), 2009)
The campaign covered roughly 16,000 compounds. About 2,600 (16%) were called active. Roughly 20% stayed inconclusive and do not appear here. Calls follow the shape of the dose curve; as a rule, active = well fitted curve in the direction sought with a large enough effect; inconclusive = small, poorly fitted or top-dose-only effect, or effect the other way; inactive = no such curve, though single readings can be large or run the other way. Not all results are given here. A structure can be active in one record and inactive in another. Square brackets hold non-standard residues; d marks the D form. Peptide text beside a SMILES is read from it. * marks the point of attachment. ξ: configuration not given here. Cbz = O=C(OCc1ccccc1)*; ξA = CC(N)C(=O)O

Target: Cytochrome P450 2D6 (Homo sapiens) (UniProt P10635)
Assay: Cytochrome panel assay with activity outcomes
Conditions: recombinant CYP, pro-luciferin dealkylation, luminescence, p450-cyp2d6; series mostly up to 57.1 µM; activity, negative = inhibition: at the top concentration
% is scaled to controls: 0 for no effect and ±100 for the full control effect.

Chain of Cytochrome P450 2D6 (Homo sapiens) (P10635 whole entry, looked up): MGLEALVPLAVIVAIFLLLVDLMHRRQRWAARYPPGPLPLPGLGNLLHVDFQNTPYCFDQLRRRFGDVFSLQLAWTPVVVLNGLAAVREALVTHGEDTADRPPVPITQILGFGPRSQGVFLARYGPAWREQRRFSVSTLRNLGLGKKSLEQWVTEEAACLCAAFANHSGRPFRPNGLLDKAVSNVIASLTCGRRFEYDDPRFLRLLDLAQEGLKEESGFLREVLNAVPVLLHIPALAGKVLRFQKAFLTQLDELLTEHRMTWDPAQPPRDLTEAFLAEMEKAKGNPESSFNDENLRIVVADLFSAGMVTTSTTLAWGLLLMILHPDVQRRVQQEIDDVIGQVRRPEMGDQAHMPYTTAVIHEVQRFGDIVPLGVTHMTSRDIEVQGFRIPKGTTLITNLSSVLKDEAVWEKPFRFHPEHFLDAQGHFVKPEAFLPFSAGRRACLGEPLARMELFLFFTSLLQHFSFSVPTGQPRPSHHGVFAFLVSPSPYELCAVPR

Row | Structure (SMILES) | activity, negative = inhibition | AC50
1 | CCOC(=O)CSc1n[nH]c(NC(=O)c2ccccc2)n1 | -2.06% (inactive) | –
2 | Cc1cc(C)cc(-n2nnnc2SCC(=O)Nc2nc(-c3ccc(F)cc3)cs2)c1 | -3.64% (inactive) | –
3 | O=C(COc1ccc2ccccc2c1)N1CCN(C(=O)c2cccnc2)CC1 | 7.67% (inactive) | –
4 | COC(=O)CNC(=O)C(C)NC(=O)CNC(=O)OCc1ccccc1 (stereo not drawn) (Cbz-Gly-[ξA]-Gly-OMe) | 25.8% (inactive) | –
5 | CCOc1ccc(-c2nnn(CC(=O)Nc3cc(OC)ccc3OC)n2)cc1OCC | -15.6% (inactive) | –
6 | CCn1c(=O)c2c(nc3n2CCS3)n(C)c1=O | 4.82% (inactive) | –
7 | CC(=O)Nc1ccc(NC(=O)C/C(C)=N/NC(=O)C(=O)N2CCCC2)cc1 | 7.24% (inactive) | –
8 | O=C1C=C(NCCN2CCOCC2)CC(c2ccccc2)C1 (configuration not stated) | -11.2% (inactive) | –
9 | O=C1C(=O)N(c2cccc(Cl)c2)C(c2ccccc2[N+](=O)[O-])/C1=C(\O)c1ccccc1 (configuration not stated) | -1.36% (inactive) | –
10 | Cc1cccc2c(SCC(=O)NCC3CCCO3)nc(-c3ccc(F)cc3)nc12 (configuration not stated) | -24.8% (inactive) | –
11 | C/C(=N\n1nnnc1Nc1ccccc1)c1ccc(N)cc1 | – | inactive
12 | CCN1CCCC1CNC(=O)C1c2cc(OC)c(OC)cc2C(=O)N(C)C1c1cccnc1 (configuration not stated) | 1.99% (inactive) | –
13 | Nc1[nH]c(=O)nc2c1ncn2[C@H]1O[C@@H](CO)[C@@H](O)[C@@H]1O | 7.59% [at 11.4 µM] (inactive) | –
14 | Cc1nc2cncnc2n(-c2ccccc2)c1=O | -8.35% (inactive) | –
15 | O=C(CNC(=O)c1cccs1)NCC(=O)OCc1ccc(Cl)cc1 | – | 15.8 µM (active)
16 | COc1cc(NC(=O)c2c(F)cccc2F)nc(OC)n1 | 1.76% (inactive) | –
17 | COc1cc(OC)c(C(=O)CCCCN2CCC3(CC2)NC(=O)NC3=O)cc1NS(=O)(=O)c1ccc(C(F)(F)F)cc1 | 9.13% (inactive) | –
18 | COC(=O)c1ccc(C#CC(NP(=O)(c2ccccc2)c2ccccc2)c2ccccc2)cc1 (configuration not stated) | -5.92% (inactive) | –
19 | O=C(O)c1cc(=O)cc(C(=O)O)[nH]1 | – | inactive
20 | COc1ccc(C2(C(=O)N3CCOCC3)CCCC2)cc1 | -19% (inactive) | –
21 | COC(=O)N1CCC2(CCCN(c3ccc(-c4ccccc4)cc3)C2)CC1 | -3.96% (inactive) | –
22 | Cc1ccc(Oc2ncc(CN3CCOCC3)s2)cc1 | -14.5% (inactive) | –
23 | C/C(=N\NC(=S)Nc1cccc(C)c1)c1ccccc1 | -25.1% (inactive) | –
24 | Cc1c(NC(=O)/C=C/C(=O)O)cccc1[N+](=O)[O-] | 0.595% (inactive) | –
25 | O=C(N/N=C1/C[C@@H](O)[C@@H](O)[C@@H]2[C@@H]3C(=O)N(Cc4ccccc4)C(=O)[C@H]3CC[C@@H]12)OCc1ccccc1 | 9.46% [at 11.4 µM] (inactive) | –
26 | O=C(CSc1nc2ccccc2[nH]1)Nc1c(F)cccc1F | -12.7% (inactive) | –

Row | Structure (SMILES) | activity, negative = inhibition | AC50
27 | COC(=O)c1ccccc1N/C=C1\CCc2c(c(C)nn2-c2ccccn2)C1=O | 2.73% (inactive) | –
28 | O=C(c1ccc2ncsc2c1)N1CCN(c2ccc(O)cc2)CC1 | 4.08% (inactive) | –
29 | Cc1cc(C(F)F)n2nc(C(=O)Nc3cccnc3Cl)nc2n1 | -5.89% (inactive) | –
30 | CCCC(=O)N1CCN(c2ccc(NC(=O)c3sc4ccccc4c3Cl)cc2)CC1 | 19.9% (inactive) | –
31 | CCCC(=O)Nc1cccc(Oc2nc(C)cc(C)c2C#N)c1 | -2.28% (inactive) | –
32 | Cn1cccc1C(=O)N1CCC2(CC1)CN(c1cccc(-c3ccccc3)c1)C2 | -4.41% (inactive) | –
33 | COc1ncc2nc(-c3cc(F)cc(F)c3)c(=O)n(CCC#N)c2n1 | -10.6% (inactive) | –
34 | Cc1cc2nc(C3CCCN(C(=O)NCc4ccccc4)C3)[nH]c2cc1C (configuration not stated) | – | 5.01 µM (active)
35 | Cc1ccccc1C(=O)N1CCN(c2ccc([N+](=O)[O-])c(N3CCOCC3)c2)CC1 | -1% (inactive) | –
36 | Cc1cc2c(cc1C)NC(c1nc3ccccc3[nH]1)C1=C(CC(C)(C)CC1=O)N2 (configuration not stated) | -11.2% (inactive) | –
37 | OCCCCNCc1ccc(OCc2ccccc2Cl)cc1 | – | 3.55 µM (active)
38 | CC(C)C(=O)Nc1ccc(C(=O)NNC(=O)CCCOc2ccc(Cl)cc2Cl)cc1 | -9.88% (inactive) | –
39 | CC(=O)OC[C@H]1O[C@@H](O/N=C(\C)CCN2CCCCc3nc(C)c(C)cc32)[C@H](OC(C)=O)[C@@H](OC(C)=O)[C@H]1OC(C)=O | – | 3.98 µM (active)
40 | Cc1ccc(C(=O)NNC(=O)C2CCCN(c3ncccn3)C2)cc1 (configuration not stated) | -12.1% (inactive) | –
41 | CCOc1c2ccc(C(=O)NCCc3cccs3)cc2nn1CC | – | 2.24 µM (active)
42 | CCCOc1ccc(C(=O)CCNc2ccc(C)c(Cl)c2)cc1 | -13.7% (inactive) | –
43 | COc1ccc2c(C)cc(N3CCOCC3)nc2c1 | -26.1% (inactive) | –
44 | CCc1ccc(OCC(=O)Nc2ccc(-c3nc4ccccc4o3)c(O)c2)cc1 | 13% (inactive) | –
45 | OC(CNCc1ccc(F)cc1)(c1ccc(F)cc1)c1ccc(F)cc1 | – | 0.794 µM (active)
46 | Nc1nc2c(C(=O)NCc3cccs3)nnn2c2cccc(Cl)c12 | 6.61% [at 11.4 µM] (inactive) | –
47 | Cn1c(Oc2ccccc2)c(C=O)c2ccccc21 | -8.7% (inactive) | –
48 | CCOC(=O)c1cnn(-c2nc(-c3ccc(F)cc3)cs2)c1C(F)(F)F | -14.3% (inactive) | –
49 | CC(C)NC(=O)COC(=O)c1cc(=O)[nH]c2ccccc12 | -3.79% (inactive) | –
50 | NC(=NCCC[C@H](N)C(=O)O)NO | 5.27% (inactive) | –
51 | CC(=O)NN1C(=O)/C(=C\c2ccc(C)cc2)SC1=S | 4.14% (inactive) | –
52 | CCOc1ccc(N2C(=O)CN=C2Nc2ccccc2Cl)cc1 | -13.5% (inactive) | –

Row | Structure (SMILES) | activity, negative = inhibition | AC50
53 | COc1cc(/C=N/NC(=O)c2cccnc2)ccc1OC(=O)c1ccco1 | – | inactive
54 | COc1ccc2c(c1OC)C(=O)OC2[C@H]1c2c(cc3c(c2OC)OCO3)CCN1C (some centres not stated) | – | 10 µM (active)
55 | NC(N)=N[C@H](CCC(=O)O)C(=O)O | 0.897% (inactive) | –
56 | COC(=O)c1nn(-c2ccc(OC)cc2)c(=O)cc1Oc1cccc(Cl)c1 | – | inactive
57 | O=C(O)c1cc(=O)c2c(OCC(O)COc3cccc4oc(C(=O)O)cc(=O)c34)cccc2o1 | -4.6% [at 25.6 µM] (inactive) | –
58 | CCCOc1ccc(CSC(CC(=O)O)C(=O)O)cc1 (configuration not stated) | 7.86% (inactive) | –
59 | O=c1c(-c2cccc(Cl)c2)nc2cncnc2n1-c1ccccc1 | -20.1% (inactive) | –
60 | COc1cccc(-c2nccc(NC3CCNCC3)n2)c1 | -13.3% (inactive) | –
61 | O=c1c2c(n3cnnc3n1-c1ccccc1)-c1ccccc1CC21CCCCC1 | -2.53% (inactive) | –
62 | CC(C)c1ccc(C2C(C#N)=C(N)N3C(=C2C#N)Sc2ccccc23)cc1 (configuration not stated) | 9.18% (inactive) | –
63 | O=C(O)[C@H](Cc1c[nH]c2ccccc12)N1C(=O)c2ccccc2C1=O | -2.59% [at 11.4 µM] (inactive) | –
64 | CCN1C(=O)[C@H]2[C@H]3[C@H](O)[C@H](O)C/C(=N/OCC[C@H]4C=C[C@H](OC(C)=O)[C@@H](COC(C)=O)O4)[C@@H]3CC[C@@H]2C1=O | -11.1% [at 11.4 µM] (inactive) | –
65 | Cc1ccc(S(=O)(=O)NCc2cccc([N+](=O)[O-])c2)cc1 | 1.17% [at 11.4 µM] (inactive) | –
66 | CNCC[C@H](Oc1ccccc1OC)c1ccccc1 | – | 1.26 µM (active) and inactive
67 | CCOc1nc(N2CCCCC2)nc(-n2cc(-c3ccccc3)nn2)n1 | 10.5% (inactive) | –
68 | COc1ccc(CCNC(=O)CC(NS(=O)(=O)c2ccc(NC(C)=O)cc2)C(C)C)cc1OC (configuration not stated) | -8.43% (inactive) | –
69 | O[C@H](CCCN1CCN(c2ncc(F)cn2)CC1)c1ccc(F)cc1 | -2.23% (inactive) | –
70 | CN(C)c1ncc2nc(-c3ccc(F)cc3)c(=O)n(Cc3ccc(F)cc3)c2n1 | – | inactive
71 | N[C@@H](Cn1cc(I)c(=O)n(Cc2ccc(C(=O)O)cc2)c1=O)C(=O)O | – | 2.51 µM (active)
72 | Nc1c(S(N)(=O)=O)cc(S(N)(=O)=O)cc1S(N)(=O)=O | 18.8% [at 11.4 µM] (inactive) | –
73 | COc1ncc2nc(-c3cccs3)c(=O)n(CCc3ccccc3)c2n1 | -3.39% (inactive) | –
74 | Cc1ccc(/C(N)=N/OC(=O)Cc2cccs2)cc1 | -28.3% (inactive) | –
75 | Cc1ccccc1NC(=O)c1cnc(Nc2nc3ccccc3s2)nc1C | 4.51% (inactive) | –
76 | CCOc1ccc(N(C(=O)/C=C/C(=O)Nc2cc(C)on2)C(C(=O)NC2CCCC2)c2ccccc2C)cc1 (configuration not stated) | – | 14.1 µM (active)
77 | COc1cc(/C=N\Nc2ccc([N+](=O)[O-])cc2)ccc1OCC(=O)Nc1ccc(C)c(C)c1 | -6.34% (inactive) | –
78 | O=C(OCC(=O)c1ccc([N+](=O)[O-])cc1)/C(=C\c1ccc(Cl)cc1)NC(=O)c1ccccc1 | – | 14.1 µM (active)

Row | Structure (SMILES) | activity, negative = inhibition | AC50
79 | Cc1cc(C)nc(SCCc2cccc[n+]2C)n1 | -2.83% [at 11.4 µM] (inactive) | –
80 | CCc1sc(-c2c(C#N)c(N)nc3c2CCCCCC3)cc1[N+](=O)[O-] | -11.8% (inactive) | –
81 | O=C1CC(=O)C(n2cncn2)C(c2cccc(Cl)c2)C1 (configuration not stated) | -36.4% (inactive) | –
82 | CC(C)=CCC/C(C)=C/CO/N=C1/C[C@@H](O)[C@@H](O)[C@@H]2[C@@H]3C(=O)N(Cc4ccc5c(c4)OCO5)C(=O)[C@H]3CC[C@@H]12 | -7.94% [at 11.4 µM] (inactive) | –
83 | COc1cccc(-c2nccc(NCc3cnc(C)cn3)n2)c1 | -11.9% (inactive) | –
84 | CC(=O)N/N=C/c1cc([N+](=O)[O-])ccc1OCCOc1ccccc1 | – | 0.0562 µM (active)
85 | Nc1cc(-c2nn[nH]n2)ccc1F | -3.01% (inactive) | –
86 | COc1ccc2[nH]cc(CCNc3nc(-c4ccoc4)nc4ccccc34)c2c1 | – | 12.6 µM (active)
87 | OC(Cc1nc2ccccc2[nH]1)c1ccccc1Cl (configuration not stated) | – | 1.12 µM (active)
88 | Cc1onc(-c2c(F)cccc2Cl)c1C(=O)N[C@@H]1C(=O)N2[C@H]1SC(C)(C)[C@H]2C(=O)O | 16.2% [at 11.4 µM] (inactive) | –
89 | COc1ccc(NC(C)=O)cc1NC(=O)CN1CCN(CC(=O)Nc2ccccc2Cl)CC1 | -21.7% (inactive) | –
90 | S=c1nc[nH]c2c1ncn2Cc1ccco1 | 1.42% [at 11.4 µM] (inactive) | –
91 | COc1ccc(C2=NOC(C(=O)NCc3ccco3)C2)cc1OC (configuration not stated) | -6.05% (inactive) | –
92 | COc1ccc(S(N)(=O)=O)cc1C(=O)NCCCN1CCN(c2ccc(C)cc2)CC1 | 5.97% (inactive) | –
93 | Cc1cccc(NC(=S)NC(=O)CCc2ccccc2)c1 | -17.4% (inactive) | –
94 | CN(C)C(=O)CSC1c2ccccc2C(=O)N1c1ccccc1 (configuration not stated) | 2.05% (inactive) | –
95 | NCCCCCc1nnc(SCc2ccc(Cl)cc2Cl)o1 | – | 1.41 µM (active)
96 | C/C(CC(=O)Nc1cc(Cl)ccc1Cl)=N\NC(N)=S | -29.8% (inactive) | –
97 | COc1ccc(Oc2ncc3nc(CCc4ccccc4)c(=O)n(C)c3n2)cc1 | 0.402% (inactive) | –
98 | N#C/C(=C\c1cn[nH]c1-c1ccccc1)C(=O)NC1CCCCCC1 | – | 28.2 µM (active)
99 | COc1ccc(-c2cc([C@H](O)[C@@H]3CCCCN3)c3ccccc3n2)cc1 | – | 3.16 µM (active)
100 | CCOC(=O)N1N=C(c2ccccc2)CC1(O)C(F)(F)F (configuration not stated) | 3.62% (inactive) | –
101 | Cc1cc(C)n(-c2cc(N3CCN(S(=O)(=O)c4ccc(C)c(C)c4)CC3)ccc2[N+](=O)[O-])n1 | – | 0.501 µM (active)
102 | COc1ccc(NC(=S)N2CCN(C/C=C/c3ccccc3)CC2)cc1OC | -18.6% (inactive) | –
